This is an account of results in PubChem BioAssay (Tox21).

Molecules are shown by their SMILES. “And” between values parts separate entries of the source, which are not always exact repeats. Identical values can stand only once. Inconclusive results are not listed. Where a structure was tested more than once in an assay, its records may differ in their call. The source made the active and inactive calls. Calls come from the whole dose curve; as a rule, active = well fitted cell-killing curve with a large enough effect in the repeat runs; inconclusive = weak or mixed curves, or effect the other way; inactive = flat fitted curve, though single readings scatter.
% is set by controls: 0 for no effect and ±100 for the full control effect; potency is the fitted concentration of half-maximal effect.

The experiment can be described thus: qHTS assay to identify small molecule agonists of the TGF-beta/Smad signaling pathway - cell viability counter screen (AID 1346829). For activity change, negative = cytotoxicity: top concentration of the series differs between compounds. Note: nearly all actives have a fitted effect of over 45% in size. Conditions: SBE-bla HEK293T viability, CellTiter-Glo luminescence, 5 h; series mostly up to 76.8 µM; activity change, negative = cytotoxicity: at the top concentration. An excerpt: National Center for Advancing Translational Sciences [NCATS]
NIH Chemical Genomics Center [NCGC]
U.S. Environmental Protection Agency [EPA]
National Institutes of Environmental Health Sciences [NIEHS]
National Toxicology Program [NTP]
U.S. Food and Drug Administration [FDA]
Transforming growth factor beta (TGF-beta) superfamily consists of a large number of structurally related dimeric proteins that act as hormones or local mediators in regulating a wide range of biological functions. This superfamily includes TGF-betas themselves, the bone morphogenetic proteins (BMPs) and the activins. These ligands induce oligomerization of serine/threonine receptor kinases and phosphorylate the cytoplasmic signaling molecules of Smad protein family. CellSensor SBE-bla HEK 293T cell line (Life Technologies, Carlsbad, CA), responsive to TGF-beta was used to screen Tox21 10K compound library for identification of agonists/antagonists of the Smad signaling pathway. This cell line contains a beta-lactamase reporter gene under control of the Smad binding element (SBE) stably integrated into HEK 293T cells. Also cytotoxicity of the compounds was tested in parallel by measuring the cell viability using CellTiter-Glo assay system in the same wells.
Tox21 Assay Protocol Summary:
SBE-bla HEK 293T cells were dispensed at 4,000/well in 6 uL of assay medium into black wall/clear-bottom 1536-well plates using a Multidrop Combi (ThermoFisher Scientific, Waltham, MA) dispenser. After the assay plates were incubated at 37 C and 5% CO2 for an overnight, 23 nL of compounds dissolved in DMSO, positive controls or DMSO only was transferred to the assay plate by a Pintool station (Kalypsys, San Diego, CA). The assay plates were incubated at 37 C and 5% CO2 for 5 hr. One uL of LiveBLAzer B/G FRET substrate (Life Technologies) was added using a Flying Reagent Dispenser (FRD, Aurora Discovery, San Diego, CA) and the plates were incubated at room temperature for 2 hr. Fluorescence intensity (405 nm excitation, 460 nm and 530 nm emissions) was measured using an Envision plate reader (PerkinElmer, Shelton, CT). For cytotoxicity read, 4 uL of CellTiter-Glo reagent (Promega Corporation, Madison, WI) was added to each well of the assay plates using FRD. After 30min incubation at room temperature, the luminescence intensity was measured using ViewLux plate reader (PerkinElmer).
On to `CCN(CCN)c1cccc(C)c1`, for which the Potency entry was “inactive”.

With `CCCCCCCC`, the “activity change, negative = cytotoxicity” value was -12.8% (inactive).

`COC(=O)C1=C(C)NC(C)=C(C(=O)OCCN2CCN(C(c3ccccc3)c3ccccc3)CC2)C1c1cccc([N+](=O)[O-])c1` (stereo not given): the “activity change, negative = cytotoxicity” value is 12.5% [at 35.3 µM] (inactive).

Take `CCC(COC(=O)CCS)(COC(=O)CCS)COC(=O)CCS`: the “activity change, negative = cytotoxicity” value was 3.78% (inactive).

For the compound `OC1CCC(C2CCCCC2)CC1` (stereo not given), the “activity change, negative = cytotoxicity” value was 9.63% (inactive).

With `Cc1nc(-c2ccc(Cl)cc2)oc1COC(C)(C)C(=O)O`, the “activity change, negative = cytotoxicity” value is 10.1% [at 35.3 µM] (inactive).

For `OC[C@@H](O)[C@@H](O)CO`, the “activity change, negative = cytotoxicity” value is 4.26% (inactive).

For `CCCCCCCCCCCCCCCC[N+](C)(C)CC`, the Potency was 55.1 µM (active) and 26.8 µM (active).

Take `C1CCC(SSC2CCCCC2)CC1`: the “activity change, negative = cytotoxicity” value was 9.09% (inactive).

Turning to `C=CC(=O)OCCOC(=O)C=C`, the “activity change, negative = cytotoxicity” value was 26.6% (inactive).

Take `CCCCCCCCCCCCCC[N+](C)(C)C`: the Potency is 54.9 µM (active) and inactive.

As to `c1ccc(SSc2ccccc2)cc1`, the “activity change, negative = cytotoxicity” value is 9% (inactive).

With `OC12N=C(c3ccccc3)SC1Cc1cc(Cl)ccc12` (stereo not given), the “activity change, negative = cytotoxicity” value is -14.8% (inactive).

As for `O=[N+]([O-])c1ccc(F)c(Cl)c1`, the “activity change, negative = cytotoxicity” value is 7.11% (inactive).

Consider `CC(CO)Oc1ccccc1` (stereo not given), for which the “activity change, negative = cytotoxicity” value was -17% (inactive).

Regarding `COC(C)=O`, the “activity change, negative = cytotoxicity” value is -5.53% (inactive).

Turning to `O=C1NC(=O)[C@@H]2CC=CC[C@H]12`, the “activity change, negative = cytotoxicity” value was 3.82% (inactive).

In the case of `C=CC(C)(CCC=C(C)C)OC=O` (stereo not given), the “activity change, negative = cytotoxicity” value was 0.627% (inactive).

Take `COc1c(C)c2c(c(O)c1C/C=C(\C)CCC(=O)OCCN1CCOCC1)C(=O)OC2`: the “activity change, negative = cytotoxicity” value was -25.8% [at 35.3 µM] (inactive).

As for `O=C(Nc1ccc2c(O)c(N=Nc3ccc(N=Nc4ccc(S(=O)(=O)O)cc4)cc3)c(S(=O)(=O)O)cc2c1)c1ccccc1`, the “activity change, negative = cytotoxicity” value was 4.54% (inactive).

With `O=c1[nH]c(=O)n([C@H]2C[C@H](O)[C@@H](CO)O2)cc1F`, the “activity change, negative = cytotoxicity” value is -14.4% [at 35.3 µM] (inactive).

Take `OCC(F)(F)F`: the “activity change, negative = cytotoxicity” value is -2.97% (inactive).

Take `CCCC(=O)OC(C)(C)Cc1ccccc1`: the “activity change, negative = cytotoxicity” value was 3.19% (inactive).

In the case of `CC1(C)CCC[C@]2(C)[C@H]3CCO[C@]3(C)CC[C@@H]12`, the “activity change, negative = cytotoxicity” value was 2.02% (inactive).

With `CC(=O)OCC=C(C)C`, the “activity change, negative = cytotoxicity” value is 0.507% [at 35.3 µM] (inactive).

With `Nc1nc(N)nc(-c2cc(Cl)ccc2Cl)n1`, the “activity change, negative = cytotoxicity” value is -4.3% [at 35.3 µM] (inactive).

As to `CC(C)(C)CC(C)(C)c1ccc(Nc2ccc(C(C)(C)CC(C)(C)C)cc2)cc1`, the activity change, negative = cytotoxicity was 1.44% [at 6.97 µM] (inactive).

Regarding `CCCCC(CC)COC(=O)CCCCC(=O)OCc1ccccc1` (stereo not given), the “activity change, negative = cytotoxicity” value is 13.7% (inactive).

Turning to `CC(C)CCCCCOC(=O)CCS`, the “activity change, negative = cytotoxicity” value was 5.13% (inactive).

Take `CC1=Nc2ccccc2C1(C)C`: the “activity change, negative = cytotoxicity” value is 21.6% (inactive).

For `C#Cc1ccc(-c2ccccc2F)cc1`, the “activity change, negative = cytotoxicity” value was -3.56% [at 35.3 µM] (inactive).

As for `FC(F)(F)c1cccc(Cl)c1`, the “activity change, negative = cytotoxicity” value was 0.174% (inactive).

With `O[C@@H]([C@H](O)[C@H](O)CBr)[C@H](O)CBr`, the “activity change, negative = cytotoxicity” value is 1.11% (inactive).

`O=C(O)[C@H](O)[C@@H](O)[C@H](O[C@@H]1O[C@H](CO)[C@H](O)[C@H](O)[C@H]1O)[C@H](O)CO`: the “activity change, negative = cytotoxicity” value was 17.8% [at 35.3 µM] (inactive).

On to `Cc1cc(=O)oc2cc(O)cc(O)c12`, for which the “activity change, negative = cytotoxicity” value is -1.61% (inactive).

With `O=C(O)CCN(C1(C(=O)NO)CCCC1)S(=O)(=O)c1ccc(Oc2ccc(F)cc2)cc1`, the “activity change, negative = cytotoxicity” value was 9.48% (inactive).

With `CCCC1CCC(=O)CC1`, the “activity change, negative = cytotoxicity” value was -5.2% (inactive).

Take `Nc1ccc(NCCO)c([N+](=O)[O-])c1`: the “activity change, negative = cytotoxicity” value is -12.8% (inactive).

Turning to `COC(=O)c1ccccc1OC`, the “activity change, negative = cytotoxicity” value was -0.335% (inactive).

With `O=[N+]([O-])c1cccc(C(F)(F)F)c1`, the “activity change, negative = cytotoxicity” value was 0.298% (inactive).
